The structures appear in SMILES notation. Out of some 69,000 compounds screened, about 8,600 (12%) showed an effect of 50% or more. What follows is part of a selection rich in strong results, with near analogues and random picks from the rest.

In the assay the test system is Plasmodium berghei. Put plainly: Screen against P. berghei liver stage (PbLuc), transformed with Luciferase, at 10uM. The class given is functional, HepG2. As to conditions: tested at 10 uM.
In the case of `COc1ccc2c(c1)C(C(=O)NCCN1CCOC1=O)CC(=O)N2` (stereo not given), the INHIBITION is 34.9%. The value for `Cc1cnc(-c2nc(C3CCCN(Cc4ccccc4C)C3)no2)cn1` (stereo not given) was 25.75%; that for `COc1cccc2c1OCC(C(=O)NCCc1nnc(C)s1)C2` (stereo not given) was 65.6%; that for `Cc1nccc(N(C)Cc2ncc(-c3ccccc3C(=O)O)s2)n1` was 1.635%. The value for `CC[C@@H](CO)Nc1cc(-c2cn[nH]c2)ncn1` was 50.1%. With `c1ccc(Cc2noc(CN3CCCC3Cn3cccn3)n2)cc1` (stereo not given) the figure was 1.78%; with `Cc1cccc(C2CC(=O)Nc3c2c(=O)[nH]n3C(C)C)c1` (stereo not given), 71.3%; with `COCCO[C@H]1CCN(Cc2cnn(C)c2)[C@H]1Cc1cccnc1`, 9.51%. Take `CCOCC1CC2(CCN(C(=O)c3ncccn3)CC2)CO1` (stereo not given): the INHIBITION is 33.4%. With `CC(C)c1cc(C(=O)N2CCc3ccccc3C2C(=O)O)n(C)n1` (stereo not given) the figure was 66.3%. The value for `Cn1c(=O)n(C)c2nc(Cl)c(CC(=O)c3ccc(F)cc3)n2c1=O` was 48.3%.

On to `CN(C)C(C(=O)NCc1cc(C(C)(C)C)n[nH]1)c1ccc(F)cc1` (stereo not given), for which the INHIBITION turned out to be 50.2%. The value for `COc1c(C2CCCN2C(=O)c2ccco2)c(C)nn1C` (stereo not given) was 7.18%. With `CCc1ncc2c(n1)CN(Cc1nc(-c3ccccn3)no1)CC2` the figure was 47.1%; with `CCCC(C)NCc1cccnc1N1CCN(c2ccccn2)CC1` (stereo not given), 50.7%.

Consider `CCSCc1cccc(NC(=O)N(C)Cc2ncnn2C)c1`, for which the INHIBITION was found to be 59.7%. With `Cc1noc(Cl)c1CCC(=O)N1CCN(c2ccccc2)CC1` the figure was 26.5%. With `Cc1cc(NC(=O)Cn2ccc(-c3ccc4c(c3)OCO4)n2)n(C)n1` the figure was 13.8%; with `CC(=O)NCCNC(=O)CN1CCOC(Cn2cc(C)cn2)C1` (stereo not given), 25.6%; with `COc1cccc(SCC(=O)N2CCC(N3CCCC(O)C3)CC2)c1` (stereo not given), 64.9%. With `CN(CC(=O)N(C)C(c1ccc(Cl)cc1)c1cccnc1)C1CC1` (stereo not given) the figure was 3.19%; with `CN(CC(=O)NC(N)=O)CC1(c2ccc(Br)cc2)CC1`, -17.3%; with `CCOc1ccc(CCCC(=O)N2CCC(c3nnn[nH]3)CC2)cc1C`, 17.7%. Consider `CC(C)NC(=O)c1nc(Cn2c(C(F)F)nc3ccccc32)no1`, for which the INHIBITION amounted to 62.4%. The value for `COc1cccc2cc(CNCc3ccnc(N4CCCCC4)c3)oc12` was -19.4%. The value for `CC(=O)N1CCN(C(=O)CN(C)c2ccc(Cl)cn2)CC1` was 25%; that for `COc1ccc(-c2noc(CN3CC(n4cccn4)C3)n2)c(OC)c1` was -18%.

For the compound `COc1ccc2c(c1)CN(CC1CC1)C(=O)CCN2CC(C)(C)O`, the INHIBITION is 23.7%. The value for `CN(C)S(=O)(=O)N1CCC2(COCc3cnc(-c4ccccc4)nc32)C1` (stereo not given) was 29.7%. As for `Cc1cnc(C)c(-c2cc(O)c3c(c2)CN(c2nccs2)CCO3)n1`, the INHIBITION was found to be 28.5%. The value for `O=C(NC1CC1)c1ccnc(N2CCOC(c3ccc(Cl)c(Cl)c3)C2)c1` (stereo not given) was 86.6%. With `Nc1cc(-c2c[nH]nc2C2CCCN2CCCc2ccccc2)ccn1` (stereo not given) the figure was 17.8%. With `Cc1ccc2c(n1)N(CCn1cccn1)CCN(CC1CC1)C2` the figure was -6.3%; with `O=C(c1cnccn1)N1CCN(Cc2csc(-c3ccccc3)n2)CC1`, 59.4%; with `Cc1ccc(CN2CCCC23CCN(S(=O)(=O)c2ccccc2)C3)o1` (stereo not given), 34.7%.

With `O=C(Nc1ccccn1)c1cncc(C2CCNCC2)n1`, the INHIBITION was -35.5%. The value for `COC(=O)c1ccc(S(=O)(=O)NCc2cccnc2N(C)C)cc1` was 52.7%; that for `OC1(CN2CCOC(Cn3cccn3)C2)CCCCC1` (stereo not given) was -37.7%; that for `O=C(N1CCCC1)N1Cc2nccn2CC(Cn2ncccc2=O)C1` (stereo not given) was 32.2%. As for `OC1(CN2CCCCC2)CCN(c2nccc(C(F)(F)F)n2)C1` (stereo not given), the INHIBITION is on record as 46.7%. With `CC(C)c1noc(C(C)N2CCN(Cc3cccc(C#N)c3)CC2)n1` (stereo not given) the figure was -8.11%; with `CNC(=O)c1ccc(C(=O)N2CCCC(n3ccnc3)C2)cn1` (stereo not given), 18.2%; with `Cc1ccc(F)cc1NC(=O)c1[nH]ncc1Br`, 11.7%.

Consider `COCCNC(=O)Cn1c(-c2ccc(Cl)cc2)nc(C)c(CCO)c1=O`, for which the INHIBITION is 2.29%. For `Cc1cc(CC(C)Nc2ncnc3cccc(F)c23)[nH]n1` (stereo not given), the INHIBITION is reported as 19.3%.

`Cc1cnc(CCN(C)C(=O)c2cccc(C)c2O)s1`: the INHIBITION was 58.8%. Turning to `CNc1nc(C2CCCCN2C(=O)COC)nc2c1CN(C)CC2` (stereo not given), the INHIBITION is on record as 38.2%. As to `Cc1csc2nc3n(c(=O)c12)CCN(Cc1c[nH]cn1)CC3`, the INHIBITION is recorded as 17.1%. The value for `Cc1ccc(CC(=O)N(CC2CN(C)CCO2)c2nccs2)cn1` (stereo not given) was 11.9%. The value for `CC(C)(N)C(=O)N1CCCC1c1cncc(Oc2ccc(F)cc2)n1` (stereo not given) was 31.1%. The value for `Cn1cc(CN2CCC[C@]3(C[C@H](Oc4ccccn4)CO3)C2)cn1` was 46.4%; that for `Cc1cc(NC(=O)CN2C(=O)CC(C)(C)c3ccccc32)no1` was 29.7%; that for `CN(C)CCC1CCN(Cc2ccn(C)c(=O)c2)CC1` was -8.11%. Consider `Cc1noc2ncc(C(=O)NCC3CCCO3)cc12` (stereo not given), for which the INHIBITION is -17.45%. The value for `Cc1cc(N2CCc3cncnc3C2)n2nc(C(F)(F)F)nc2n1` was 50.8%; that for `COCCC(=O)N1CCCC(CCC(=O)NCc2ccccc2F)C1` (stereo not given) was -4.12%.

Take `CCC1CN(C)c2ccccc2CN1CCn1cncn1` (stereo not given): the INHIBITION amounted to 40.6%.

As for `CNS(=O)(=O)c1cccc(CNC(=O)c2cc(C)no2)c1`, the INHIBITION is -4.16%. As for `CCn1nc(C)c(NC(=O)CN(C)C(C)c2nccs2)c1C` (stereo not given), the INHIBITION came out at -23.4%. The value for `COC(=O)c1cc(C2CC2)nc2c(Cl)cnn12` was 20.9%. For `Cc1cc(C(=O)N(CC(C)C)CC(O)c2ccc(F)cc2)[nH]n1` (stereo not given), the INHIBITION was -36.4%. For the compound `CC(Nc1cccc(CN2CCOC2=O)c1)C(=O)Nc1ccccc1` (stereo not given), the INHIBITION was 35.4%.

As to `O=S(=O)(C1CC1)N1CCCn2cnc(COc3cccnc3)c2C1`, the INHIBITION came out at -4.26%.

In the case of `CC(C)CNC(=O)c1cn(C(C)C)cc2c(=O)[nH]nc1-2`, the INHIBITION was found to be 36.8%. For the compound `O=C(c1cccnc1)N1CCC2(CC1)CCN(Cc1ccccn1)C2=O`, the INHIBITION is reported as -20.1%. With `Cc1ccc(C(=O)N(CC(=O)O)CC(C)C)cc1F` the figure was 39.7%. With `O=C(c1ccc(=O)[nH]n1)N1CCC(CN2CCOCC2)CC1` the figure was -40.5%. The value for `CC(NC1(CNC(=O)NC2CC2)CCOCC1)c1ccccc1` (stereo not given) was 43.1%.

Take `Cc1ccc(C)c(NC(=O)N(C)Cc2cnn(C)c2)c1`: the INHIBITION is given as 39.8%.

Consider `O=C(NCC1CC1)c1cc2c(s1)CCN2C(=O)c1ccc(F)cc1`, for which the INHIBITION amounted to 4.57%. With `O=C(CNC1CCc2ncnn2C1)N(Cc1cccs1)C1CC1` (stereo not given) the figure was 27.7%; with `CCc1nnc2n1CCN(C(=O)c1ccc3cc[nH]c3c1)C2`, -7.53%. Take `c1ccc(-c2nnc(CN3C[C@H]4CC[C@@H](C3)N(CC3CCC3)C4)o2)cc1`: the INHIBITION is 46.6%. With `COc1ccc(C2CCCN2c2ccnc(C)c2Cl)c(OC)c1` (stereo not given) the figure was 82.2%; with `CC(c1ccc(F)cc1F)N1CCN(CCN2CCCC2=O)CC1` (stereo not given), 63%; with `CCNC(=O)N1CC2=CC(C)(C)COc3ccc(OC)c(c32)C1`, 22.2%. The value for `CC(C)[C@H](CO)Nc1nccc(-c2c[nH]nc2-c2ccncc2)n1` was -31.5%. With `COc1cccc(Cl)c1C(C(=O)O)N1CCC(Cn2cccn2)CC1` (stereo not given) the figure was -47%; with `Cc1ccc(CN2CCC(O)(Cn3ccc4ncccc43)CC2)o1`, 28%; with `CC(C)NC(=O)N1CCC(c2nnc3ccc(C(=O)N(C)C)cn23)C1` (stereo not given), -7.24%.

With `Cc1ccc(C(=O)N2CCC(Oc3ccccc3)CC2)c(=O)[nH]1`, the INHIBITION is reported as 29.4%. The value for `CN(Cc1cc(=O)c(O)co1)C1CCN(c2ccc(F)cc2)CC1` was 53.5%; that for `CC(Cn1ccnc1)NC(=O)N1CCN(Cc2cccnc2)CC1` (stereo not given) was 31.8%; that for `CC(NC(=O)CNc1cc2c(cc1Cl)NC(=O)CO2)c1ccco1` (stereo not given) was 17.1%. The value for `CNS(=O)(=O)CC(=O)N(Cc1c(F)cccc1Cl)C1CC1` was 17.1%; that for `N#Cc1ccc(S(=O)(=O)NC(=O)C2CC2)c(C(F)(F)F)c1` was 54.9%; that for `Cc1csc(C(C)(C)NCc2ncc(-c3ccc(F)cc3)o2)n1` was -46.4%. With `CCCS(=O)(=O)NCC(C)(O)c1ccsc1` (stereo not given), the INHIBITION came out at 20.9%.

Turning to `CSCC(C)(O)CNS(=O)(=O)c1ccc(F)cc1` (stereo not given), the INHIBITION was found to be 12.3%. With `COc1ccc(C)cc1-n1cnnc1CC1CCNCC1` the figure was 64.6%; with `Cc1nnc(NC(=O)NCc2ccc(N3CCNC(=O)C3)cc2)s1`, 14.7%; with `O=C(NCC1(CO)CC1)NC(c1nccs1)C1CC1` (stereo not given), -10.8%. Regarding `CCn1nc(C)c2nc(C(C)C)nc(NCCc3ccc(O)cc3)c21`, the INHIBITION is 68.1%.

As for `NC(=O)c1cn[nH]c1C1CCCN1C(=O)c1ccccn1` (stereo not given), the INHIBITION is given as 11.8%. With `CC(CN1CCOCC1)NC(=O)NCc1ccc(Cl)s1` (stereo not given) the figure was -34.7%; with `Cc1cc(CN2CCc3c(CNc4ncccn4)cncc3C2)oc1C`, 67.2%. With `c1cnn(CC2CCCCN2Cc2nc(-c3ccsc3)no2)c1` (stereo not given) the figure was 0.914%. The value for `Cc1nc(N2CCC3(CCCN(C(C)C)C3=O)C2)c2sccc2n1` (stereo not given) was 81.6%; that for `O=C(NCCOCC(F)(F)F)c1ccc(-c2ccccc2)[nH]c1=O` was 14.4%.

As to `Cc1cc(-c2cnc(NCc3ccccn3)nc2C(C)C)on1`, the INHIBITION is reported as 24.4%. With `CCOCCC(=O)N1CCCC(CO)(CC2CC2)C1` (stereo not given) the figure was 33%; with `CCCn1cc(Cl)c(C(=O)N2C[C@@H](O)[C@H](NC(C)=O)C2)n1`, 0.65%; with `CN(C)Cc1ccc(C(=O)N2CCCC(n3cccn3)C2)cc1` (stereo not given), 61.9%. As for `C[C@H]1C[C@@H]2CCN(C(=O)c3cccn3C)C[C@H]2O1`, the INHIBITION is 25%.

`CCN1C[C@H]2CCN(c3ncccn3)CC[C@H]2S1(=O)=O`: the INHIBITION is reported as -41.6%. With `O=C(NCCC(=O)N1CCCCCCC1)c1ccoc1` the figure was -18%.

Consider `Cc1ccsc1C(=O)N1CCN(Cc2cscn2)CC1`, for which the INHIBITION was determined as -6.14%. On to `CCc1cc(NCCc2cccnc2)n2nc(C)c(C)c2n1`, for which the INHIBITION was -1.6%. With `c1cnc(-c2nc(CNC3CCc4ncnn4C3)cs2)nc1` (stereo not given) the figure was -25.75%; with `CSCC(CCO)NC(=O)c1cccc(F)c1Cl` (stereo not given), 65.9%.

(Values after ChEMBL document CHEMBL4513216, “Probing the Open Global Health Chemical Diversity Library for Multistage-Active Starting Points for Next-Generation Antimalarials” (ACS Infect Dis, 2020).)
